JMJD2A Tudor inh – qHTS Assay for Inhibitors of JMJD2A-Tudor Domain. Lysine-specific demethylase 4A (Homo sapiens), O75164. AlphaScreen JMJD2A-Tudor / H3K4me3 peptide binding. Potency, µM (series often up to 114 µM), most hits filed as inhibitors. 390,000 compounds, 4.4% hits. AID 504339, 2011; further: nearly all actives have a fitted effect of over 50% in size
HP1b binding inh – HTS for Inhibitors of HP1-beta Chromodomain Interactions with Methylated Histone Tails. Chromobox protein homolog 1 (Homo sapiens), P83916. AlphaScreen HP1-beta / biotin-H3K9me3 peptide binding. Potency, µM (series often up to 114 µM), hits mostly inhibitors. 390,000 compounds, 0.56% hits; further: nearly all actives have a fitted effect of over 70% in size
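AlphaScreen: HP1-beta (50 nM) preformed 30 min with biotin-H3(1-18)K9me3 peptide (50 nM) in PBS pH 7.4, 0.01% Tween-20. Compound added for 30 min at RT, then streptavidin donor/nickel chelate acceptor beads (10 ug/mL) for 30 min.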
G9a inh – qHTS Assay for Inhibitors of Histone Lysine Methyltransferase G9a | Histone-lysine N-methyltransferase EHMT2 (Homo sapiens), Q96KQ7 | G9a H3K9 monomethylation, AlphaScreen, 2 h | Potency, µM (highest dose often 102 µM), actives largely listed as inhibitors | 350,000 compounds, 8.8% hits | AID 504332, 2011; further: nearly all actives have a fitted effect of over 75% in size
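AlphaScreen detection with an anti-monomethyl H3K9 antibody quantified product after a 2 h room-temperature reaction containing 500 nM biotinylated H3K9 peptide, 20 µM SAM and 20 nM enzyme, which had been preincubated 15 min with compound.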
GLS inhibitor – qHTS for Inhibitors of Glutaminase (GLS) | Glutaminase kidney isoform, mitochondrial (Homo sapiens), O94925 | GLS enzymatic activity, qHTS titration | Potency, µM (titrated, usually from 45.5 µM), most hits filed as inhibitors | 410,000 compounds, 0.21% hits | AID 624170, 2012
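Two-point fluorescence kinetic (t0, 30 min RT) for hKGA; glutamate detected via glutamate oxidase–HRP–Amplex Red. Substrate: 1 mM L-glutamine solution; buffer 45 mM KH2PO4, pH 8.2.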
BAZ2B inh – qHTS Assay for Inhibitors of BAZ2B; Potency, µM (series often up to 114 µM), actives largely listed as inhibitors; AlphaScreen BAZ2B-H3K14Ac peptide displacement; Bromodomain adjacent to zinc finger domain protein 2B (Homo sapiens), Q9UIF8; 360,000 compounds, 4.4% hits; further: nearly all actives have a fitted effect of over 60% in size
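BAZ2B 50 nM plus b-H3(5-23)K14Ac 50 nM, PBS pH 7.4/0.01% Tween-20, 30 min RT; compound added (max 110 uM), 30 min RT; streptavidin donor/Ni-chelate acceptor beads 10 ug/mL final, 20 min dark; AlphaScreen read.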
Hits are given with their value; 0 = inactive; ? = inconclusive; - = not tested or not shown; [ ] = another dose, or the depositor's remark. The list is not random: actives were taken first. Their share in the collection is about 10%. The call rests on the fitted dose curve; in most records, active means well fitted curve in the direction sought with a large enough effect; inconclusive means small, poorly fitted or top-dose-only effect, or another doubt; inactive means no such curve, though single readings can be large; an effect the other way counts as inactive or inconclusive.

SMILES	JMJD2A Tudor inh	HP1b binding inh	G9a inh	GLS inhibitor	BAZ2B inh
O=C(NNc1nc2cc3c(cc2s1)OCO3)c1ccc(F)cc1	0	0	8.9µM	0	0
Nc1nonc1-c1nc2ccccc2n1CC(=O)N/N=C/c1ccc(-c2cccc(C(=O)O)c2)o1	40µM	50µM	7.9µM	0	20µM
COc1ccc(N2CCN(C(=O)C3CCN(S(=O)(=O)c4cn(C)cn4)CC3)CC2)cc1	0	0	0[12.7 µM]	0	0
CCOc1ccc2nc3cc(N=Nc4ccc(N)nc4N)ccc3c(N)c2c1	56.2µM	?	-	0	-
CC(=O)Nc1ccc(NC(=O)CCS(=O)(=O)c2ccc3c(c2)CC(=O)N3C)cc1	0	0	0	0	0
CCc1ccc(S(=O)(=O)c2nnn3c2nc(Nc2ccc(F)cc2)c2cc(Cl)ccc23)cc1	0	0	0	0	0
CC1(C)NC(=O)N(CCOc2cccc(Cl)c2Cl)C1=O	0	0	0	0	0
C/C(=N\NC(=O)C1COc2ccccc2O1)c1ccccn1 (stereo not given)	50µM	0	0	0	25µM
N#C/C(=C\c1ccc([N+](=O)[O-])o1)C(=O)Nc1ccc(F)cc1	?	0	-	0	45µM
CCCc1cnc2c(c1SCC(=O)N1CCC(C)CC1)c(=O)n(C)c(=O)n2C	0	0	0	0	0
CCn1c(Sc2ccc([N+](=O)[O-])cn2)nnc1-c1ccco1	25.1µM	0	0[0.501 µM]	0	0
Cc1ccc(C(C(=O)NC2CCCCC2)N(Cc2ccccc2)C(=O)Cc2c[nH]c3ccccc23)o1 (stereo not given)	?	0	2.5µM	0	?
Cc1cc(N2CCCCC2)nc2ccc(NC(=O)c3ccc(Br)o3)cc12	?	?	50µM	0	?
Cc1csc(SC(C)C(=O)NCC2CCCO2)n1 (stereo not given)	0	0	40µM	0	0
COc1ccc(-c2noc(CN(C(=O)Cc3ccc(C)cc3)C(C)C)n2)cc1	0	0	0	0	0
COC(=O)c1ccc(Cn2cc(/C=C\[N+](=O)[O-])c3ccccc32)o1	?	0	-	0	?
O=C(CN1CCCc2ccccc21)NC(=O)NC1CCCCC1	32µM	?	71µM	0	?
CC1CCCCN1c1cc2c(cc1F)c(=O)c(S(=O)(=O)c1ccccc1)cn2Cc1ccccc1 (stereo not given)	0	0	0	0	0
Cc1cc(/C=C2\C(=N)N3N=C(c4ccco4)SC3=NC2=O)c(C)n1Cc1ccccc1	45µM	0	28µM	0	?
COc1cc(C(=O)NNC(=S)NCc2ccco2)cc(OC)c1OC	0	0	56µM	0	0
CN(C)c1ccc(-n2cccc2/C=C/[N+](=O)[O-])cc1	25.1µM	44.7µM	22.4µM	0	15.8µM
N#C/C(=N\Nc1ccc(Cl)cc1)C(=O)c1ccsc1	?	?	-	0	25µM
CC1(C)CCCC2(C)C(OCCO)=CC(=O)C=C12 (stereo not given)	-	-	-	0	-
COc1ccccc1N1C(=O)CC(N(O)c2ccccc2)C1=O (stereo not given)	0	0	?	1.3µM	0
Cc1ccc(Sc2ccc(CN3CCCCC3)cc2[N+](=O)[O-])cc1	35µM	?	18µM	0	?
SMILES	JMJD2A Tudor inh	HP1b binding inh	G9a inh	GLS inhibitor	BAZ2B inh
Cc1ccc(C)c(Nc2nc(-c3ccccc3)c3cc(Br)ccc3n2)c1	0	0	0	0	0
CCCOc1ccccc1/C=C1/C(=O)ON=C1C	0	0	0	0	0
Cc1ccc(C)c(NC(=S)c2ccccn2)c1	79µM	6.3µM	?	0	20µM
CCC(Sc1nc2n[nH]c(C)c2c(=N)n1-c1ccc(Br)cc1)C(=O)N(CC)CC (stereo not given)	0	0	0	0	0
O=[N+]([O-])c1ccc(/C=N/n2c(-c3ccccc3)n[nH]c2=S)cc1	40µM	0	0.56µM	0	0
CCN(CC)CCn1c(=S)[nH]c2cc3c(cc2c1=O)OCO3	44.7µM	0	44.7µM	0	0
O=C(OC(C(=O)NC1CCCCC1)c1ccccn1)c1cccs1 (stereo not given)	0	0	0[12.7 µM]	0	0
COc1ccc(S(=O)(=O)N2CCCOC2CNC(=O)C(=O)NCc2ccccc2C)cc1 (stereo not given)	-	-	-	0	-
CCCCCCCCCCCCCCCC(=O)OCC(COP(=O)(O)O)OC(=O)CCCCCCCCCCCCCCC (stereo not given)	-	-	0	-	-
CCOc1ccc(OCCC(=O)OCC(=O)N2CCN(S(=O)(=O)c3ccc(Cl)cc3)CC2)cc1	?	0	-	0	50µM
O=C(CN1CCN(S(=O)(=O)c2ccc(C(F)(F)F)cc2)CC1)N1CCNC1=O	0	0	0[12.7 µM]	0	0
C#CCOCCOCCOCCNc1nc(N2CCN(C(=O)CCCCCCCCCCNC(=O)[C@H](CCCCN)n3cc(CCO)nn3)CC2)nc(N2CCN(C(=O)CCCCCCCCCCNC(=O)[C@@H]([C@H](C)O)n3cc(C)nn3)CC2)n1	79µM	0	0[2.33 µM]	?	50µM
NC(=O)c1c(N)sc2c1CCCC2	0	0	2.5µM	0	?
CCCN(CCO)Cc1ccc(Br)cc1	20µM	?	8.91µM	0	?
CCOC(=O)/C(C#N)=C1\SS/C(=C(/C#N)C(=O)OCC)S1	-	-	1.58µM	-	?
CC(C)c1ccc2[nH]c(O)c(N=NC(=O)c3cccc(S(=O)(=O)Nc4ccccc4Cl)c3)c2c1	0	0	0	0	0
CCOC(=O)C1=C(c2ccccc2)NC(SCC(=O)Nc2ccc(C)cc2)=C(C#N)C1c1ccco1 (stereo not given)	0	0	0	0	0
COC(=O)Nc1sc2c(c1C(=O)NCc1ccco1)CCCC2	0	0	0	0	?
COC(=O)c1cc2oc3ccccc3c2n1Cc1nc(-c2cccc(Cl)c2)oc1C	0	0	0	0	0
COc1ccc(CNC(=O)c2cc3c(=O)oc4ccc(C)cc4c3s2)c(OC)c1	0	0	0	0	0
Cc1ccc(NS(=O)(=O)c2cc(C(=O)NCc3ccncc3)ccc2C)cc1	0	0	0	0	0
O=[N+]([O-])c1cccn2cc(-c3ccc(Br)cc3)nc12	?	0	?	0	?
CCS(=O)(=O)Nc1ccc(C2=NN(C(=O)c3ccco3)C(c3ccco3)C2)cc1 (stereo not given)	0	0	?	0	0
O=C(Cc1c(Cl)cccc1Cl)OCc1ccccn1	0	0	0	0	0
O=C(CSc1ccccn1)Nc1nonc1[N+](=O)[O-]	0	0	-	0	0
COc1ccc(OCC(=O)NCCCCCCNC(=O)COc2ccc(OC)cc2)cc1	?	0	0	0	0
Cn1cc(/C=N/NC(N)=S)c2ccccc21	0	0	0	0	0
COC(=O)c1cc(=O)n(CCc2ccccc2)c(=Nc2ccc(F)cc2)s1	?	0	7.1µM	0	0
COc1ccc(-n2cccc2/C=C2\C(=N)N3N=C(C(C)C)SC3=NC2=O)cc1	0	0	?	0	?
Cc1cccc(NC(=O)CN2C(=O)CCSc3ccc(S(=O)(=O)N4CCOCC4)cc32)c1C	50µM	0	0	0	0
